Experimental data taken from PubChem BioAssay (EPA / NIEHS).
Results filed as inconclusive are left out. Calls of active or inactive are those of the source. The calls were made as follows, unless noted: active = hit-call score of the fitted dose curve at least 0.9, where 1 is the maximum; inconclusive = response in the unintended direction; inactive = score below 0.9.

Experiments:
[1] = target: human Peroxisome Proliferator-activated Receptor alpha (PPARa), PPARA (gene 5465) (UniProt Q07869); assay: ATG_PPARa_TRANS: Attagene TRANS-FACTORIAL HepG2 Assay for human Peroxisome Proliferator-activated Receptor alpha (PPARa) (AID 2283001)
Method in brief: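 HepG2 cells transiently transfected with multiplexed GAL4-UAS reporters driven by exogenous chimeric NR-Gal4 proteins; reporter mRNA measured after 24 h dosing. Read-out by RT-PCR, 6-FAM labelling, HpaI digestion and capillary electrophoresis; gain of signal versus DMSO.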

[2] = read-out: Intercellular Adhesion Molecule 1 (ICAM1), ICAM1 (gene 3383); assay: BSK_3C_ICAM1: BioMAP Diversity Plus: 3C Assay for Intercellular Adhesion Molecule 1 (ICAM1) Biomarker Activity (AID 2283003; active = hit-call score of the fitted dose curve at least 0.9, where 1 is the maximum; inactive = score below 0.9); conditions: primary human endothelial cells (HUVEC); actives raise or lower the signal
Method in brief: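 ICAM-1 levels measured by ELISA after HUVEC cultures in the 3C system had been dosed for 24 h. Gain or loss of signal relative to DMSO was fitted in both directions.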

[3] = BSK_3C_Proliferation: Cell Proliferation Assessment in the BioMAP Diversity Plus: 3C Assay (AID 2283006; active = hit-call score of the fitted dose curve at least 0.9, where 1 is the maximum; inactive = score below 0.9;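 as to AC50: potency may reflect either rise or fall in cell number versus DMSO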); conditions: primary human endothelial cells (HUVEC)
Method in brief: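 Read-out is total protein by SRB absorbance at 560 nm, taken as a proxy for relative cell number. Primary human umbilical vein endothelium cultured below confluence was dosed for 48 h, TCA-fixed and SRB-stained; curves were fitted bidirectionally versus DMSO.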

[4] = target: Peroxisome proliferator-activated receptor gamma (Homo sapiens) (UniProt P37231); assay: ATG_PPARg_TRANS: Attagene TRANS-FACTORIAL HepG2 Assay for human Peroxisome Proliferator-activated Receptor-gamma (PPARg) (AID 2283007)
Method in brief: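 After 24 h of chemical exposure, transfected HepG2 cells carrying PPARγ-Gal4 chimera reporter constructs are lysed for RNA. Reporter transcripts are measured by RT-PCR and capillary electrophoresis with fluorescent labelling, and gain of signal is fitted versus DMSO.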

[5] = target: Nuclear receptor subfamily 1 group I member 2 (Homo sapiens) (UniProt O75469); assay: ATG_PXR_TRANS: Attagene TRANS-FACTORIAL HepG2 Assay for human Pregnane X Receptor (PXR) (AID 2283008)
Method in brief: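 HepG2 cells transiently transfected with multiple reporter units, here a PXR-GAL4 chimera driving a GAL4-UAS reporter; 24 h compound exposure. Reporter mRNA measured by RT-PCR, FAM labelling and capillary electrophoresis; gain of signal fitted against DMSO baseline.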

[6] = target: human Retinoic Acid Receptor gamma (RARg), RARG (gene 5916) (UniProt P13631); assay: ATG_RARg_TRANS: Attagene TRANS-FACTORIAL HepG2 Assay for human Retinoic Acid Receptor gamma (RARg) (AID 2283009)
Method in brief: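 Transient transfection of HepG2 with multi-reporter constructs, then 24 h chemical treatment. Total RNA isolated, reverse-transcribed, PCR-amplified, fluorescently labelled and resolved by capillary electrophoresis; activity scored as mRNA induction versus DMSO.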

[7] = target: human RAR-related Orphan Receptor beta (RORb), RORB (gene 6096) (UniProt Q92753); assay: ATG_RORb_TRANS: Attagene TRANS-FACTORIAL HepG2 Assay for human RAR-related Orphan Receptor beta (RORb) (AID 2283010)
Method in brief: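 Readout is reporter-gene mRNA induction, detected as fluorescence after RT-PCR and capillary electrophoresis, fitted for gain of signal against DMSO controls. Transiently transfected HepG2 liver cells carrying GAL4-UAS reporter constructs were treated for 24 hours.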

[8] = target: human Peroxisome Proliferator-activated Receptor delta (PPARd), PPARD (gene 5467) (UniProt Q03181); assay: ATG_PPARd_TRANS: Attagene TRANS-FACTORIAL HepG2 Assay for human Peroxisome Proliferator-activated Receptor delta (PPARd) (AID 2283002)
Method in brief: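 HepG2 cells transiently transfected with GAL4-UAS multiplexed reporter units driven by exogenous chimeric NR-GAL4 proteins; 24 h compound exposure. Reporter mRNA measured by RT-PCR, 6-FAM primer extension, HpaI digestion and capillary electrophoresis; gain of signal fitted relative to DMSO.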

[9] = target: human Retinoic Acid Receptor beta (RARb), RARB (gene 5915) (UniProt P10826); assay: ATG_RARb_TRANS: Attagene TRANS-FACTORIAL HepG2 Assay for human Retinoic Acid Receptor beta (AID 2283004)
Method in brief: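 HepG2 cells were transiently transfected with GAL4-UAS reporter units that report activity of exogenous chimeric NR-Gal4 proteins, then exposed to compound for 24 h. Reporter mRNA was quantified by RT-PCR with capillary electrophoresis fluorescence, as gain of signal over DMSO.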

[10] = target: Retinoic acid receptor alpha (Homo sapiens) (UniProt P10276); assay: ATG_RARa_TRANS: Attagene TRANS-FACTORIAL HepG2 Assay for human Retinoic Acid Receptor alpha (RARa) (AID 2283005)
Method in brief: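 HepG2 transiently transfected with multiplex GAL4-UAS reporter units including a human RARa–GAL4 chimera; 24 h compound exposure. Reporter mRNA quantified by RT-PCR, 6-FAM labeling and capillary electrophoresis; gain of signal versus DMSO.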

Measured: AC50

Chain of human Peroxisome Proliferator-activated Receptor delta (PPARd), PPARD (gene 5467) (Q03181 whole entry, looked up, the tested form may be a part): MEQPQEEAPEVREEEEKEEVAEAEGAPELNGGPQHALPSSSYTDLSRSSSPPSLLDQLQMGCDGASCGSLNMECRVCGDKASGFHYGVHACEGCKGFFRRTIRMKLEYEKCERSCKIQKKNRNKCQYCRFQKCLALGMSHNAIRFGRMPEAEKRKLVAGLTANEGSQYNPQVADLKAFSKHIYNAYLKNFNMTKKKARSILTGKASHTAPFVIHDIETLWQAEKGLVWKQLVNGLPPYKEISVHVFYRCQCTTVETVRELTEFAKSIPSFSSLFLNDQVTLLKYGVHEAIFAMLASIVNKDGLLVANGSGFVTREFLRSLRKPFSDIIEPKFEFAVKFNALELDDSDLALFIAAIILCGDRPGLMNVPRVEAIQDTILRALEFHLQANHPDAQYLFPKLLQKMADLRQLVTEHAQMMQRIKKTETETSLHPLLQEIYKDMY
Chain of human Retinoic Acid Receptor gamma (RARg), RARG (gene 5916) (P13631 whole entry, looked up): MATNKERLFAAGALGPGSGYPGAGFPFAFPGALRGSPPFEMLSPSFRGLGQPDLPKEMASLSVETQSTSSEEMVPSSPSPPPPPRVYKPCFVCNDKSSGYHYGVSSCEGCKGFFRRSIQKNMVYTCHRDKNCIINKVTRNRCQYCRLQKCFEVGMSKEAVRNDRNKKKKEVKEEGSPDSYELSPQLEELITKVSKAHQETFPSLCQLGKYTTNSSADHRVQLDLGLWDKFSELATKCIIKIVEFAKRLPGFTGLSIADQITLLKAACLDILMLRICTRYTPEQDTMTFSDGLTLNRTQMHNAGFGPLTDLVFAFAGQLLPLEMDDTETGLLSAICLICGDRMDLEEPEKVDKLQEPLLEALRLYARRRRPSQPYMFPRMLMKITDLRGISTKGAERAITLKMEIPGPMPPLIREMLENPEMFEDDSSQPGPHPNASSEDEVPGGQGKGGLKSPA
Chain of human Peroxisome Proliferator-activated Receptor alpha (PPARa), PPARA (gene 5465) (Q07869 whole entry, looked up, the tested form may be a part): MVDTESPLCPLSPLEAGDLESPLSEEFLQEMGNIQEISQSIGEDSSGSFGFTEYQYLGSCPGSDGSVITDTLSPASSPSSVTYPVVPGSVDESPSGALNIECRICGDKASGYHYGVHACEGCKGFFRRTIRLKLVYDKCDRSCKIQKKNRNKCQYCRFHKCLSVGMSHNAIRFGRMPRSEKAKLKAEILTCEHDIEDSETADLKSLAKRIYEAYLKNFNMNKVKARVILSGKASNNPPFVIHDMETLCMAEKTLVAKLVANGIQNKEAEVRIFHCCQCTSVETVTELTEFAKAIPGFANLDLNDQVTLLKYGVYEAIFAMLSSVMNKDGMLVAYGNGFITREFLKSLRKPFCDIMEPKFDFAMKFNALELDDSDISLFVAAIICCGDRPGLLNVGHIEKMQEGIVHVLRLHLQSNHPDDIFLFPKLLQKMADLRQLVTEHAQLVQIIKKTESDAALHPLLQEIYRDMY
Chain of Peroxisome proliferator-activated receptor gamma (Homo sapiens) (P37231 whole entry, looked up, the tested form may be a part): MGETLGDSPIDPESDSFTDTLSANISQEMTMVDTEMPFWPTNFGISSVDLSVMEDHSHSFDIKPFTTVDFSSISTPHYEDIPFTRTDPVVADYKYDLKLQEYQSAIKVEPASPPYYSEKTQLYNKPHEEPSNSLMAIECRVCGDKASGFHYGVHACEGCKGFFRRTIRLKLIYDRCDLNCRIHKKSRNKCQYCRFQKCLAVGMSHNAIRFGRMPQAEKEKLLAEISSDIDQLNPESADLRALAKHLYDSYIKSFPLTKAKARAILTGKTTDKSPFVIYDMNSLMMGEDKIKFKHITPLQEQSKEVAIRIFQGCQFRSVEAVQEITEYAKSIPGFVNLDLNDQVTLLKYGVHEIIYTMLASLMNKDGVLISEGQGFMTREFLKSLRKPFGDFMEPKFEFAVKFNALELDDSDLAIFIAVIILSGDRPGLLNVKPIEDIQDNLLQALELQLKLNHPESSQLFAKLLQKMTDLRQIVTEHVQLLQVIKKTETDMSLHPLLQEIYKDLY
Chain of Retinoic acid receptor alpha (Homo sapiens) (P10276 whole entry, looked up, the tested form may be a part): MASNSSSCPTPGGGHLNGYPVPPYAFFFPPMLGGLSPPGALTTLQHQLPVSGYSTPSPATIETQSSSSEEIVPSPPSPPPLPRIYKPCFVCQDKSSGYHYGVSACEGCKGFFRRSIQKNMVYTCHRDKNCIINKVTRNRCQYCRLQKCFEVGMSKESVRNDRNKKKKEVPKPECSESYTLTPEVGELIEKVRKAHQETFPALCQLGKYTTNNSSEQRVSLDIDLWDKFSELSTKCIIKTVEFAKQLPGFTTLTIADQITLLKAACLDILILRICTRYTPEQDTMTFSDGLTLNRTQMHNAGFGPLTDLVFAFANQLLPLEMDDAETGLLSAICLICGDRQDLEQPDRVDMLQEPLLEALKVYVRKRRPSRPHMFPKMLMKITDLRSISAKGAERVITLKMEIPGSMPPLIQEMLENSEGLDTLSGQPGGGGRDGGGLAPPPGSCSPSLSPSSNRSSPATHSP
Chain of Nuclear receptor subfamily 1 group I member 2 (Homo sapiens) (O75469 whole entry, looked up, the tested form may be a part): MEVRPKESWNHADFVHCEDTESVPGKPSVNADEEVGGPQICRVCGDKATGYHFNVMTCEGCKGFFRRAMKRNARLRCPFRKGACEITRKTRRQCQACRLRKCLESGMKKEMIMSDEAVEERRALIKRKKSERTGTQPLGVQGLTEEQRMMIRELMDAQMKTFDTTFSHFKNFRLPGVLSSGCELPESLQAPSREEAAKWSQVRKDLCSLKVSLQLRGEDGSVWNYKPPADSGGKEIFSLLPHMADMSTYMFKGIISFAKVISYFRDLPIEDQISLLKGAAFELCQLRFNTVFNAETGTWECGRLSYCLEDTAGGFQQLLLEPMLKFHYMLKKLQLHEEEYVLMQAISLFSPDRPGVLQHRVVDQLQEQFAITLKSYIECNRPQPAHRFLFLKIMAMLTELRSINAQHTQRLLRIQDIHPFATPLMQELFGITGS
Chain of human Retinoic Acid Receptor beta (RARb), RARB (gene 5915) (P10826 whole entry, looked up, the tested form may be a part): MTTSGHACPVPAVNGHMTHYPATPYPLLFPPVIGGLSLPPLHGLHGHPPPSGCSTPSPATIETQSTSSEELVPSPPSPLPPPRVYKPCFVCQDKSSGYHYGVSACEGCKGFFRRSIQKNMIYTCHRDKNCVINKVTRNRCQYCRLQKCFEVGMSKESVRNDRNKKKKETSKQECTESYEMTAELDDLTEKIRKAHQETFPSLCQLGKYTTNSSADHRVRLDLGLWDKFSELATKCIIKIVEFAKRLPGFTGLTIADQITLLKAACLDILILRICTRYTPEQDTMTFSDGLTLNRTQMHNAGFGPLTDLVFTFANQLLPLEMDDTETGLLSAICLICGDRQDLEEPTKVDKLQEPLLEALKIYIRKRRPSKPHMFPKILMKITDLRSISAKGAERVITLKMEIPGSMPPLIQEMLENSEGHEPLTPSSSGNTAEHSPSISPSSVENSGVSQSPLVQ
Chain of human RAR-related Orphan Receptor beta (RORb), RORB (gene 6096) (Q92753 whole entry, looked up, the tested form may be a part): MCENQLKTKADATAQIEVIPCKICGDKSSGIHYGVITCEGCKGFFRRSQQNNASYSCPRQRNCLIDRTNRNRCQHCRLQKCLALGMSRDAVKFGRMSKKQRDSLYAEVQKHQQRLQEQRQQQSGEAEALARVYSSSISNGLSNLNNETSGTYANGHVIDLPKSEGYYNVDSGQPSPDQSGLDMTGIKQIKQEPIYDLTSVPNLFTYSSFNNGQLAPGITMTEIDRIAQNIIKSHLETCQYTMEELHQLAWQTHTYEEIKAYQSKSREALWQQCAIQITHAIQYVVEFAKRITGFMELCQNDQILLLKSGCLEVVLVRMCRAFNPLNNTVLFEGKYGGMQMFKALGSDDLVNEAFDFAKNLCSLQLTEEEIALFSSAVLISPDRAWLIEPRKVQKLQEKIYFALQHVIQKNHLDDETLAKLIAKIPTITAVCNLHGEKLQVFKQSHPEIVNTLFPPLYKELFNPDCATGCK

Clc1ccccc1Cl
inactive: [1] | [2] | [3] | [4]

Clc1ccc(C(c2ccc(Cl)cc2)C(Cl)Cl)cc1
inactive: [1] | [4]
active: [2] 37.9 µM | [3] 15.3 µM | [5] 7.96 µM

Cc1ccc(N)c(N)c1
inactive: [1] | [2] | [5] | [6] | [7]
active: [3] 2.11 µM

CN(C)c1ccccc1
inactive: [1] | [2] | [3] | [7]

ClC1=C(Cl)C2(Cl)C3C(Cl)C=CC3C1(Cl)C2(Cl)Cl (configuration not stated)
inactive: [8] | [4] | [5] | [6]
active: [2] 30.2 µM | [3] 7.84 µM

Cc1ccc(N)cc1
inactive: [1] | [2] | [3] | [7]

Clc1ccc(C(c2ccc(Cl)cc2)C(Cl)(Cl)Cl)cc1
active: [2] 34.7 µM | [3] 20.1 µM
inactive: [8] | [4]

CN(C)c1ccc(C(=O)c2ccc(N(C)C)cc2)cc1
active: [3] 1.68 µM | [4] 6.44 µM
inactive: [1] | [5]

CCCCCCCCn1sccc1=O
inactive: [1]
active: [2] 11.7 µM | [3] 0.796 µM | [4] 9.45 µM | [5] 10.7 µM

Nc1ccc(Cc2ccc(N)cc2)cc1
inactive: [1] | [2] | [9] | [3] | [4]

ClCCOCCCl
inactive: [8] | [2] | [3] | [4] | [5] | [6]

CCC(C)c1ccc(O)cc1 (configuration not stated)
inactive: [1] | [3] | [5]

c1ccc(N=Nc2ccccc2)cc1
active: [4] 43 µM
inactive: [1] | [3] | [5]

N#CC(Br)(Br)C(N)=O
not listed: [1] | [4]
inactive: all other assays above

CCCCCOC(=O)c1ccccc1C(=O)OCCCCC
active: [3] 19.1 µM | [4] 49.7 µM | [5] 27.9 µM
inactive: [1] | [2]

CC(C)COC(=O)c1ccccc1C(=O)OCC(C)C
inactive: [1] | [2]
active: [3] 28.6 µM | [4] 44.6 µM

Oc1ccccc1Cl
inactive: [1] | [2] | [3] | [4] | [5]

C=CCc1ccc2c(c1)OCO2
inactive: [1] | [2] | [3] | [4] | [5]

Nc1ccc([N+](=O)[O-])cc1
inactive: [1] | [2] | [3] | [5]

CS(=O)(=O)NC(=O)c1cc(Oc2ccc(C(F)(F)F)cc2Cl)ccc1[N+](=O)[O-]
active: [4] 30.3 µM | [5] 7.65 µM
inactive: [1] | [9] | [10] | [3] | [6]

CC(C)(C)OOC(C)(C)CCC(C)(C)OOC(C)(C)C
active: [9] 24.7 µM
inactive: [2] | [3] | [5]

[O-][Cl+]O
inactive: [3] | [5]

Cc1ccc([N+](=O)[O-])cc1
inactive: [8] | [2] | [3] | [5]

CCCCCCCCCCCCCN1CC(C)OC(C)C1 (configuration not stated)
active: [3] 14.5 µM | [5] 26.2 µM
inactive: [8] | [4] | [6]

OCCCBr
inactive: [8] | [2] | [3] | [5]

Clc1ccc(Cl)c(Cl)c1
inactive: [8] | [10] | [3] | [4]

Oc1ccc2ccc3cccc4ccc1c2c34
inactive: [8] | [9] | [6]
active: [3] 24.6 µM | [5] 33.4 µM

CC(C)N(Cc1ccccc1)C(=O)C(C)(C)C
inactive: [9] | [3]
active: [5] 0.556 µM

CCCCC(CC)COC(=O)c1ccc(C(=O)OCC(CC)CCCC)c(C(=O)OCC(CC)CCCC)c1 (configuration not stated)
inactive: [2] | [9] | [3] | [5] | [7]

CC(C)(C)C(O)(CCc1ccc(Cl)cc1)Cn1cncn1 (configuration not stated)
active: [5] 0.977 µM
inactive: [8] | [3] | [4] | [6]

[As]#[In]
inactive: [2] | [9] | [10] | [3] | [6] | [7]

C[N+](C)(C)CC1CO1 (configuration not stated)
inactive: [3] | [7]

[Cl-].[Cl-].[Hg+2]
active: [3] 32.6 µM
inactive: [2] | [4] | [5] | [7]

O=C(N[C@H](c1ccccc1)[C@@H]1CN2CCC1CC2)c1c(Cl)ccc(C(F)(F)F)c1Cl
active: [3] 29.7 µM | [5] 0.226 µM
inactive: [8]

OCCOCCO
inactive: [8] | [9] | [3]

Cc1ccc(N=C=O)cc1N=C=O
active: [3] 13.9 µM
inactive: [9] | [10] | [6]

CCC[CH2][Sn]([Cl])([CH2]CCC)[CH2]CCC
inactive: [8]
active: [2] 0.148 µM | [3] 0.148 µM | [5] 0.927 µM

CCN(CC)CCO
inactive: [8] | [3]

CC(O)CCO (configuration not stated)
inactive: [8] | [9] | [10] | [3] | [6]
active: [5] 24.1 µM

O=P(OCCCl)(OCCCl)OCCCl
not listed: [1] | [7] | [8]
inactive: all other assays above

C1=Cc2cccc3cccc1c23
inactive: [8] | [10] | [3] | [4] | [5] | [6]

CNC(=O)Oc1cccc2c1OC(C)(C)C2
inactive: [8] | [3] | [4] | [5] | [7]

CCN(CC)N=O
inactive: [8] | [3]

CCCSC(=O)N(CCC)CCC
inactive: [8] | [2] | [3] | [5]

COC(=O)c1ccccc1N
inactive: [8] | [3] | [7]

Cn1cc(-c2ccccc2)c(=O)c(-c2cccc(C(F)(F)F)c2)c1
active: [5] 4.04 µM
inactive: [8] | [3] | [4]

N#CC(Br)Br
inactive: [8] | [3] | [4] | [5]

Brc1ccc(Oc2ccccc2)cc1
inactive: [3] | [4] | [5]
